# Data: PubChem BioAssay (EPA / NIEHS)
# Some structures have more than one record in an assay (separate samples or runs), and their calls can disagree. Active and inactive are the calls of the source. The calls were made as follows: active = hit-call score of the fitted dose curve at least 0.9, where 1 is the maximum; inactive = score below 0.9.
# Read-out: Vascular cell adhesion molecule 1 (VCAM1), VCAM1 (gene 7412)
# Assay: BSK_hDFCGF_VCAM1: BioMAP Diversity Plus: hDFCGF Assay for Vascular cell adhesion molecule 1 (VCAM1) Biomarker Activity (AID 2283065)
# Conditions: primary human foreskin fibroblasts; actives raise or lower the signal
# Procedure: BSK_hDFCGF is a cell-based, multiplexed-readout assay that uses foreskin fibroblast, a human skin primary cell, with measurements taken at 24 hours after chemical dosing in a 96-well plate.BSK_hDFCGF_VCAM1 is an assay component measured in the BSK_hDFCGF assay. It measures VCAM-1 antibody related to regulation of gene expression using ELISA technology.Data from the assay component BSK_hDFCGF_VCAM1 was analyzed into 1 assay endpoint. This assay endpoint, BSK_hDFCGF_VCAM1, was analyzed with bidirectional fitting relative to DMSO as the negative control and baseline of activity. Using a type of binding reporter, gain or loss-of-signal activity can be used to understand changes in the signaling as they relate to the gene VCAM1. Furthermore, this assay endpoint can be referred to as a primary readout, because this assay has produced multiple assay endpoints where this one serves a signaling function. To generalize the intended target to other relatable targets, this assay endpoint is annotated to the cell adhesion molecules intended target family, where the subfamily is Immunoglobulin CAM.
# The levels of cell surface (or secreted, indicated by the prefix "s") biomarker endpoints were measured by ELISA. Overt cytotoxicity to cells in confluent adherent cultures (all systems other than the BT system) was assessed by measuring total protein levels using sulforhodamine B (SRB) staining in parallel cultures at the time of biomarker measurements, indicated as SRB endpoints. For proliferation assays for adherent cell types, individual cell types are cultured at sub-confluence and relative cell numbers quantified by SRB staining at time points optimized for each system (48 h: 3C and CASM3C systems; 72 h: BT and HDF3CGF systems; 96 h: SAg system). SRB was performed by staining cells with 0.1% SRB after fixation with 10% TCA and reading wells at 560 nm.Viability and proliferation of PBMC (T cells) was quantified by Alamar Blue reduction for the SAg and BT systems. For PBMC viability (referred to as PBMC Cytotoxicity within the assay endpoint names), cells were plated (75,000/well in a 96-well plate) and then chemical samples added for 1 h before addition of activators, SEB and TSST-1 (20 ng/mL final concentration each). Cells were incubated for 90 h. Then, Alamar Blue (20 uL/well) (Invitrogen, Cat DAL1100) was added for 6 h, and the plates were read with a fluorescence microplate reader at 546/580 nm (excitation/emission). For PBMC proliferation, cells were plated and activated as above but incubated for only 16 h prior to addition of Alamar Blue. Plates were read after 6 h.
Structure (SMILES),outcome,AC50
CC(Cc1ccc(OCC(=O)O)cc1)NCC(O)c1csc(C(F)(F)F)n1 (stereo not given),inactive,
Cc1cccc(N)c1,inactive,
CCOP(=S)(OCC)SCS(=O)(=O)CC,inactive,
N#Cc1cc([N+](=O)[O-])ccc1N,inactive,
CC(C)(C)c1ccc(O)cc1,inactive,
ClC1=C(Cl)C2(Cl)C3C(Cl)C(Cl)CC3C1(Cl)C2(Cl)Cl (stereo not given),,5.47 µM (active)
Nc1cc2c3c(c1)C(c1ccccc1)=N[C@@H](NC(=O)c1cccnc1)C(=O)N3CC2,inactive,
CCC(C)(C)c1ccc(O)cc1,inactive,
O=C(O)C=CC(F)(C(F)(F)F)C(F)(F)F,inactive,
COP(=O)(O)OC,inactive,
Cc1ccc([N+](=O)[O-])cc1C,inactive,
CCN(CC)c1ccccc1,inactive,
CCOC(=O)c1ccccc1C(=O)OCC,inactive,
O=S(=O)(F)C(F)(F)C(F)(F)C(F)(F)C(F)(F)C(F)(F)C(F)(F)C(F)(F)C(F)(F)F,inactive,
CCNc1nc(Cl)nc(NC(C)(C)C)n1,inactive,
O=C(O)C(F)(F)OC(F)(F)C(F)(F)OC(F)(F)F,inactive,
C=CC(=O)OCC(CC)(COC(=O)C=C)COC(=O)C=C,,1.07 µM (active)
COP(N)(=S)OC,inactive,
c1cc2c3c(cccc3c1)CC2,inactive,
O=C(O)C(F)(F)OC(F)(F)C(F)(F)OC(F)(F)C(=O)O,inactive,

Structure (SMILES),outcome,AC50
CCCCN(CCCC)SN(C)C(=O)Oc1cccc2c1OC(C)(C)C2,,5.54 µM (active)
CCCCC(CC)COC(=O)c1c(Br)c(Br)c(Br)c(Br)c1C(=O)OCC(CC)CCCC (stereo not given),inactive,
OCC1CO1 (stereo not given),inactive,
OCC(F)(F)OC(F)(F)C(F)(F)OC(F)(F)C(F)(F)OC(F)(F)F,inactive,19.3 µM (active)
c1ccc2c(c1)Nc1ccccc1S2,,20 µM (active)
O=C(O)C1C(C(=O)O)C2(Cl)C(Cl)=C(Cl)C1(Cl)C2(Cl)Cl (stereo not given),inactive,
c1nc[nH]n1,inactive,
CCOS(=O)(=O)OCC,inactive,
O=C(O)C(Cl)Cl,inactive,
CCOP(=S)(OCC)SCSc1ccc(Cl)cc1,,3.97 µM (active)
O=C(O)C(F)(OC(F)(F)C(F)(F)C(F)(F)F)C(F)(F)F (stereo not given),inactive,
CC(C)(C)c1ccccc1OP(=O)(Oc1ccccc1)Oc1ccccc1,,20 µM (active)
CN(C)C(=O)Cl,inactive,
CC(C)(C)OOC(C)(C)C,inactive,
COCCOCCO,inactive,
c1ccc2c(c1)sc1ccccc12,inactive,
ClC(Cl)(Cl)c1ccccc1,inactive,
CCCCc1ccccc1,inactive,
CC(O)C(F)(F)C(F)(F)F (stereo not given),inactive,
